# Shown are actives, neighbours in structure and some others; about 2.1% of the full set was active somewhere.
# KLF5 inhibitor = suppresses KLF5 promoter-driven expression. DLD-1 KLF5 promoter-luciferase reporter, luminescence. inhibition, % at 5 µM. 290,000 compounds, 0.23% hits. AID 1700;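 active = inhibition above a per-plate limit of that plate's mean compound inhibition plus 3 SD, cut at about 60% in these data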;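 note: 0% = DMSO wells and 100% = LY294002 at 200 µM; higher means less KLF5 promoter-driven luciferase light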
# BaF3 tox = reduces parental Ba/F3 cell viability, JAK2V617F counter-screen | inhibition, % at 5.6 µM | 220,000 compounds, 1.1% hits | CellTiter-Glo ATP luminescence;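 active = inhibition above a per-campaign cutoff, the mean inhibition of all tested compounds plus 3 SD, cut at about 27% in these data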;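 note: 0% = DMSO wells and 100% = JAK Inhibitor I control wells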
# IEC-6 cytotox = counter-screen for KLF5 inhibitors: cytotoxicity in IEC-6 cells; IEC-6 cytotoxicity, luminescence viability; inhibition, % at 5 µM; 290,000 compounds, 0.78% hits; in the data active = inhibition above about 22%;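 note: 0% = plate median of test compound wells and 100% = cytotoxic reference compound wells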
# aSyn 5UTR inh = 5' untranslated region of α-synuclein, MLPCN primary screen | inhibition, % (tested at 7.5 µM) | 300,000 compounds, 0.82% hits | alpha-synuclein 5'UTR reporter, inhibitor activity | AID 1813; in the data active = inhibition above about 60%;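 note: H4 neuroglioblastoma cells stably carrying SNCA 5'UTR luciferase fusion; 0% = DMSO wells and 100% = positive control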
# Ba/F3 V617F tox = lowers viability of Ba/F3 cells expressing EpoR and JAK2V617F; AID 1446; 220,000 compounds, 1.1% hits; ATP luminescence; inhibition, % at 5.6 µM;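 active = inhibition above the campaign mean plus 3 SD over all tested compounds, cut at about 24% in these data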;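 note: cytokine-independent growth of Ba/F3 cells driven by EpoR plus mutant JAK2; 0% = DMSO-treated cells and 100% = JAK inhibitor I control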
# APP transl inh = APP translation inhibition. SH-SY5Y APP 5'UTR-luciferase reporter, luminescence. inhibition, % at 2 µM. 190,000 compounds, 0.82% hits. AID 1285;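 active = inhibition above a set limit, derived from the sample mean plus 3 SD, cut at about 45% in these data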
# Starred values were filed as active, the others as inactive; x = no result shown.
SMILES,KLF5 inhibitor,BaF3 tox,IEC-6 cytotox,aSyn 5UTR inh,Ba/F3 V617F tox,APP transl inh
CC(C)(C)SCCNC(=O)/C=C/c1ccccc1,-42.2,44.9*,-0.2,-113.0,-0.3,x
CC(=O)Nc1nc2ccc(S(=O)(=O)N3CCCC3)cc2s1,-17.7,x,-2.7,12.8,x,x
CCOC(=O)c1c(C)[nH]c(C(=O)N/N=C/c2ccc(Br)cc2)c1C,72.2*,77.8*,85.1*,39.5,73.1*,94.7*
COc1ccc(/C=C/C(=O)NCC(=O)N2CCC(N(C)CCN3CCOCC3)CC2)cc1OC,-27.1,6.8,0.6,-7.7,2.3,-22.6
COc1ccc(C(=O)C2CCCN(C(=O)c3cccnc3SC)C2)c(C)c1 (configuration not stated),-6.9,-1.2,-3.2,17.0,-2.8,-1.7
Cc1cc(C(C)(C)C)ccc1OCCCCN1CCCC1,-0.8,7.0,-7.6,-14.5,-1.7,-6.7
Cc1cccc(N2CCN(C(=O)Cc3ccccc3[N+](=O)[O-])CC2)c1C,-72.3,x,9.6,-50.0,x,x
COc1ccc(C(CNC(=O)c2ccc(-c3cccc(C(F)(F)F)c3)o2)N2CCOCC2)cc1 (configuration not stated),x,x,x,20.8,x,x
CC(C)(C)c1ccc(Oc2ccc(NC(=O)c3ccccc3C(=O)O)cn2)cc1,-0.8,5.9,10.4,85.7*,7.4,x
Oc1c(N=NC(=S)Nc2ccccc2F)c2ccccc2n1Cc1ccccc1,1.9,2.1,-9.8,71.7*,-0.7,18.2
CCCc1cc(=O)[nH]c(SCC(=O)c2cc(C)n(CC(F)(F)F)c2C)n1,-7.9,8.6,-4.3,1.2,0.5,-31.1
O=[N+]([O-])c1ccc(C[n+]2cc(-c3ccc(Cl)c(Cl)c3)n3c2CCCCC3)cc1,-28.4,1.2,5.2,9.3,-1.7,x
O=C(Nc1ccc(F)cc1F)c1cccc(C(=O)Nc2ccc(F)cc2F)n1,14.8,x,-3.2,86.7*,x,x
CCC1Sc2ccc(S(=O)(=O)CCC(=O)NCc3ccco3)cc2NC1=O (configuration not stated),-6.0,x,-1.4,8.6,x,x
COc1cc2ccccc2cc1C(=O)Nc1sc2c(c1C(N)=O)CCN(C(C)C)C2,-10.7,x,14.7,102.4*,x,x
O=C(/C=C/c1ccccc1)NNC(=O)c1cccs1,2.3,40.8*,-3.3,-55.0,23.8*,-2.6
CCCCCCCC[n+]1cccc(C(=O)N(CC)CC)c1,1.7,6.3,2.0,10.8,2.7,-13.1
CC(C)CNC(=O)C(=O)Nc1cc2c3c(c1)C(C)C(=O)N3CCC2 (configuration not stated),-13.2,x,9.6,1.7,x,x
Cc1ccc(C2CC(C(F)(F)F)n3nc(C(=O)NCc4c(C)nn(C)c4C)c(Cl)c3N2)cc1 (configuration not stated),-11.3,55.1*,1.2,2.4,44.0*,-4.7
O=P(O)(O)c1cc(-c2ccccc2)oc1-c1ccccc1,13.5,27.6*,-5.2,-9.6,-1.2,x
NC(=S)N=Nc1ccc(NN=C(N)N)cc1,-7.3,x,-7.4,68.4*,x,x
COc1ccc(C(=O)NC2CCN(CC(=O)Nc3cccc(OC)c3)CC2)cc1,-22.6,x,-0.9,0.1,x,x
O=c1c(Cl)c(NCCCO)cnn1-c1nc2ccccc2[nH]1,-111.5,63.3*,2.0,-232.0,33.7*,-1.9
COc1ccc(S(=O)(=O)N2CCCC2CNC(=O)C(=O)Nc2ccc(F)cc2)cc1 (configuration not stated),x,x,x,-38.3,x,x
CC(C)c1nnc(NC(=O)CC(C)c2ccccc2)s1 (configuration not stated),-48.5,x,-0.9,-55.7,x,x
SMILES,KLF5 inhibitor,BaF3 tox,IEC-6 cytotox,aSyn 5UTR inh,Ba/F3 V617F tox,APP transl inh
COc1ccc(C(O)(CC(C)C)C(CN2CCOCC2)c2ccccc2)cc1 (configuration not stated),20.4,x,-13.9,66.0*,x,x
Cn1c(SCCOc2ccccc2Cl)nnc1-c1cccs1,-49.1,37.1*,-0.2,-37.4,34.9*,-38.5
Cc1cc(C)c2c(=O)[nH]c(SCC(=O)N3CCOCC3)nc2n1,-44.9,1.2,-2.5,-4.4,-2.4,23.9
CCCN1CCN(S(=O)(=O)c2ccc(-n3cnnn3)cc2)CC1,-16.0,x,3.7,-3.8,x,x
COc1cccc(COc2cc3ccccc3nc2C)c1,35.7,42.9*,5.6,-95.8,41.7*,-17.5
Fc1ccc(Nc2nc(N3CCOCC3)nc(N3CCOCC3)n2)cc1,-4.1,x,2.0,7.8,x,x
Fc1ccc(-c2nnc3ccccn23)cc1,-8.4,80.7*,3.5,-11.6,1.2,-3.8
Cc1ccccc1/C=N/NC(=O)Cn1nnc(N)n1,9.3,8.8,6.1,-21.0,1.4,1.5

# High-throughput results (PubChem)
